In all, about 310,000 compounds went through this assay and about 14,000 (4.5%) showed an effect of 50% or more. The effect is printed as a negative number. The full list was thinned out, with strong results kept by preference.
What follows are molecules tested against human ether-à-go-go-related gene (hERG) potassium channel (human, UniProt Q12809) (assay: primary screen, population patch clamp on CHO cells stably expressing hERG; higher = less effect of the substance).
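Further: peak tail current of the secondary pulse compared with the same well before compound.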

human ether-à-go-go-related gene (hERG) potassium channel, sequence (Q12809 whole entry, looked up): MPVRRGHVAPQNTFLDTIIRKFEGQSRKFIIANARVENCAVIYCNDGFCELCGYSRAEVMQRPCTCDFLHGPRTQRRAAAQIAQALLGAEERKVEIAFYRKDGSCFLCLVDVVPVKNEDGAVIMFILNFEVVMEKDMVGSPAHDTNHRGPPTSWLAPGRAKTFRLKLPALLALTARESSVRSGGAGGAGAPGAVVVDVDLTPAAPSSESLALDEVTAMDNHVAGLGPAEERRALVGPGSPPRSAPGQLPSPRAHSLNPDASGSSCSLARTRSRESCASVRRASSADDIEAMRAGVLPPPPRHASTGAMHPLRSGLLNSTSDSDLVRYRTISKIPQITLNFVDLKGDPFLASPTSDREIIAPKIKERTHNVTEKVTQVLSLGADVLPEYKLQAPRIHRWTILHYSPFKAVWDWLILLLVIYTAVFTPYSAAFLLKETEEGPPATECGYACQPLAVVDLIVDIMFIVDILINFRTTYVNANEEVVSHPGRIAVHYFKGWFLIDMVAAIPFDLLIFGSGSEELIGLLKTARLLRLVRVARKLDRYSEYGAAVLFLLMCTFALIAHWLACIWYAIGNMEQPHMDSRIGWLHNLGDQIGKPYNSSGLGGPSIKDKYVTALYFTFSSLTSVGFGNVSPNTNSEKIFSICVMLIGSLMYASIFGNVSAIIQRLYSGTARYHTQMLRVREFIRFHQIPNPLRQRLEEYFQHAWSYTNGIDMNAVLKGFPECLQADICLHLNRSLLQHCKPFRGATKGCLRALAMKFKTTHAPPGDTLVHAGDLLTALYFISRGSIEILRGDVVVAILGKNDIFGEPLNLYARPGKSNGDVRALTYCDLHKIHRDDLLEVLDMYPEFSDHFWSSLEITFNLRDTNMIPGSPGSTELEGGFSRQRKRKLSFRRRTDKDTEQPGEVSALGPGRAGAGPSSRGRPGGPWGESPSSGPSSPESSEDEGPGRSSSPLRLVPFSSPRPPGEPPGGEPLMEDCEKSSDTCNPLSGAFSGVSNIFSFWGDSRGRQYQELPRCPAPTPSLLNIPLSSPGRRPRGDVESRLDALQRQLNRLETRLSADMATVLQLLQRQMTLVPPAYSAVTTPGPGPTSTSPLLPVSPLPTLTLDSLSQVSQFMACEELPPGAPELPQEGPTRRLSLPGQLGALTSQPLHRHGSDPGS

| SMILES | hERG current change (%, negative = inhibition) at 10uM [%] |
| --- | --- |
| Cc1ccc(C(=O)N/C(=C/c2ccco2)C(=O)O)cc1 | -3.15 |
| CCOC(=O)C1CCCN(CCSc2ccc(C)cc2)C1.Cl (stereo not shown) | -28.3 |
| C=CCn1c(O)c(N=O)c2cc(C)ccc21 | -8.69 |
| CCOc1ccc(S(=O)(=O)NCCC(=O)NCCc2ccc(C(C)C)cc2)cc1 | 3.89 |
| Cn1c(Sc2ccc(C(F)(F)F)cc2[N+](=O)[O-])nnc1-c1ccccc1 | -62.8 |
| CCCC(=O)N1CCN(c2nc3ccc(Br)cc3s2)CC1 | -71 |
| O=C(O)C(=O)O.O=[N+]([O-])c1ccc(CNC2CCCc3ccccc32)cc1 (stereo not shown) | -51.7 |
| CCN(CC)C(=O)C1CCCN(C(=O)Nc2ccc(NC(=O)N3CCCC(C(=O)N(CC)CC)C3)cc2)C1 (stereo not shown) | -11.5 |
| Cc1cc(C)n(-c2cc(N3CCN(S(=O)(=O)c4ccc(C)c(C)c4)CC3)ccc2[N+](=O)[O-])n1 | 15 |
| N=c1c2c(ncn1Cc1ccco1)Oc1cc(O)ccc1C2c1ccccc1 (stereo not shown) | -74.1 |
| O=C(NCc1cccnc1)Nc1ccc(F)cc1F | -4.58 |
| CCOC(=O)c1cnc2ccc(OCC)cc2c1NCc1ccccc1 | -40.3 |
| CCOC(=O)c1[nH]c2ccc(Br)cc2c1NC(=O)CNC | -7.67 |
| C=CCn1c(SCC2CCCCO2)nc2sc(CC)cc2c1=O (stereo not shown) | -2.19 |
| O=C(CSc1nc2ccccc2c(=O)n1Cc1ccco1)N1CCN(c2ccccc2)CC1 | -74.9 |
| O=C(CNC(=O)c1ccccc1)N/N=C/C=C/c1ccccc1 | -1.96 |
| Cc1ccc(CNC(=O)CSc2nc3ccccc3c(=O)n2CCCO)cc1 | -73 |
| CCN1CCN(C(=O)c2cc3c(s2)-c2c(C)cccc2OC3)CC1 | -17.8 |
| CC1(C)N=C(N)NC(Nc2ccccc2)=N1 | 2.96 |
| COC(=O)C1=C(c2ccc(OC)c(OC)c2)C[C@@H]2CC[C@H]1N2C(=O)N1CCC(C)CC1 | 5.39 |
| COc1ccc(C(=O)Nc2ccnn2C2CCN(C(C)CSC)CC2)cc1 (stereo not shown) | 1.28 |
| O=C(CCSc1ccccn1)c1ccccc1 | 8.82 |
| CCN(CC)S(=O)(=O)c1cccc(NC(=O)COC(=O)c2n[nH]c(=O)c3ccccc23)c1 | -2.07 |

| SMILES | hERG current change (%, negative = inhibition) at 10uM [%] |
| --- | --- |
| O=C(COc1ccc(-n2cnnn2)cc1)N1CCN(c2ccc(F)cc2)CC1 | -71.5 |
| CC(C)(OC(=O)NC(=O)C(F)(F)F)C(C)(C)OC(=O)NC(=O)C(F)(F)F | 31.4 |
| COCCn1nnnc1C(c1ccc(Cl)cc1)N1CCSCC1.Cl (stereo not shown) | -51.9 |
| COC(=O)c1ccc(C(=O)N2CCCC(N3CCN(c4ccccc4)CC3)C2)nc1 (stereo not shown) | -22.4 |
| c1ccc(OCCCn2ccnc2)cc1 | 16.3 |
| CC(NC(=O)C1CCC1)c1ccc2c(c1)OCO2 (stereo not shown) | -5.51 |
| CCOC(=O)N1CCC(NC(=O)C2CCCN(Cc3nc(-c4ccc(CC)cc4)oc3C)C2)CC1 (stereo not shown) | -71.5 |
| OCc1nc2ccccc2n1CCCCOc1ccccc1 | 0.828 |
| COc1ccc(-c2nc(CN3CCN(c4cc(C)nc(C)c4)CC3)c(C)o2)c2ccccc12 | -73.6 |
| CCOc1ccc(C(=O)N2CCCC(c3nc(-c4cccs4)no3)C2)cc1 (stereo not shown) | -46.9 |
| O=C(c1cc(Cl)ccc1Cl)N1CCOCC1 | 8 |
| CCOc1ccc(C(=O)Nc2ccc(S(=O)(=O)Nc3cc(C)on3)cc2)cc1 | -9.73 |
| O=C(Cc1ccc(F)cc1)OCC(=O)c1cc2ccccc2o1 | -2.43 |
| CC(OC(=O)C1CCN(S(=O)(=O)c2ccc(Cl)cc2)CC1)C(=O)N1CCc2ccccc21 (stereo not shown) | -16.4 |
| O=C(Cn1nc2n(c1=O)-c1ccccc1SC2)N/N=C/c1ccncc1 | -1.97 |
| Cc1cccn2c(=O)nc(SCC(=O)Nc3ccc4c(c3)OCO4)nc12 | -5.58 |
| CCOC(=O)C1C(=O)Nc2nc(C)nn2C1c1ccccc1 (stereo not shown) | 14.4 |
| CCC(CC)COC(=O)C1=C(C)NC(=O)NC1c1ccc([N+](=O)[O-])cc1 (stereo not shown) | 11.6 |
| O=C(Cn1nc(-c2ccc(F)cc2)ccc1=O)Nc1ccc2c(c1)OCCO2 | -0.525 |
| O=C(CCN1C(=O)S/C(=C\c2ccccc2)C1=O)NCCCn1ccnc1 | -38.4 |
| O=C(NCC(c1ccco1)N1CCc2ccccc2C1)C(=O)Nc1ccccc1F (stereo not shown) | 8.09 |
| CCN(CC(=O)Nc1ccc2c(c1)OCCO2)S(=O)(=O)c1cccs1 | -4.54 |
| CCN1CCN(S(=O)(=O)c2ccc3c(c2)NC(=O)CS3)CC1 | 19.9 |
